Laboratory results published in PubChem BioAssay AID488854 (National Center for Advancing Translational Sciences (NCATS), 2010).
Where “and” joins values, the source holds several entries; their conditions need not be identical. Equal values may be shown once. Records with an inconclusive call do not appear. Calls of active or inactive are those of the source. The call rests on the fitted dose curve; in most records, active means well fitted activation curve with a large enough effect; inconclusive means small, poorly fitted or top-dose-only effect; inactive means no such curve, though single readings can be large or run the other way.

The compounds below were run against Lysosomal acid glucosylceramidase (Homo sapiens) (UniProt P04062) (assay: qHTS Assay for Inhibitors and Activators of N370S glucocerebrosidase as a Potential Chaperone Treatment of Gaucher Disease: Confirmation for Probe SAR). Settings: N370S GC spleen homogenate, 4MU-glucoside fluorescence; series mostly up to 57.5 µM.
Chain of Lysosomal acid glucosylceramidase (Homo sapiens) (P04062 whole entry N409S): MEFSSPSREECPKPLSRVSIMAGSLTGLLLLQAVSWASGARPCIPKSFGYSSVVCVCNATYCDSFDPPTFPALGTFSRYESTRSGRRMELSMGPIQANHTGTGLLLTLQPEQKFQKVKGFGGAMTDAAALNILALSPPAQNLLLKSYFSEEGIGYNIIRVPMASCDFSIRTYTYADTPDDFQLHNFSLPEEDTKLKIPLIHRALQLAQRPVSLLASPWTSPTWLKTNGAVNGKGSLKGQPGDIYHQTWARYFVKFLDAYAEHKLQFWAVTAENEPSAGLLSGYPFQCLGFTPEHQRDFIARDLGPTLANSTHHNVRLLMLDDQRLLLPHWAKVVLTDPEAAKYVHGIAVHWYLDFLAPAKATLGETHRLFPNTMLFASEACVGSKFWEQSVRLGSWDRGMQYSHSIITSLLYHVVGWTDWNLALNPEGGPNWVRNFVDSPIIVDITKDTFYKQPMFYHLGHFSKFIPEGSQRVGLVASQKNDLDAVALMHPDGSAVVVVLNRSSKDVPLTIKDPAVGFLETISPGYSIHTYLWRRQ
Source text: NIH Chemical Genomics Center [NCGC] NIH Molecular Libraries Probe Production Centers Network [MLPCN] MLPCN Grant: MH086442-01 Assay Submitter (PI): Wei Zheng Glucocerebrosidase (GC) catalyzes the hydrolysis of beta-glucocerebroside to glucose and ceramide in lysosomes. Mutations in the glucocerebrosidase gene result in Gaucher disease, an autosomal recessive lysosomal storage disorder. Many of the mutations encountered in patients with Gaucher disease are missense alterations that may cause misfolding, decreased stability and/or mistrafficking of this lysosomal protein. […] These inhibitors include iminosugar analogs and three non-iminosugar inhibitors identified from a previous HTS of 62,000 compounds with the wild type recombinant enzyme. However, the enhancement of enzyme activity by the chaperone action of an enzyme inhibitor must be balanced against the direct inhibition of the enzyme. An enzyme activator could also function as a chaperone by binding to the enzyme and helping to correct its misfolding and mistrafficking. While activators for GC have not yet been identified, they may have better therapeutic potential than inhibitors. Therefore the discovery and development of chemical activators may provide a new strategy for the chaperone therapy. We have optimized a new assay using N370S mutant GC derived from the spleen of a Gaucher patient. […] In addition, the MLPCN compound library has expanded, which increases the chance of finding new and better probes.
NCGC Assay Protocol Summary: This is a fluorogenic enzyme assay with 4-methylumbelliferyl-beta-D-glucopyranoside as the substrate and N370S glucocerebrosidase from human spleen homogenate as the enzyme preparation. Upon the hydrolysis of this fluorogenic substrate, the resulting product, […] which can be detected by a standard fluorescence plate reader. Data were normalized to the controls for basal activity (without enzyme) and 100% activity (with enzyme). The AC50 values were determined from concentration-response data modeled with the standard Hill equation. Assay buffer: 50 mM citric acid (titrated with potassium phosphate to pH 5.0), 100 mM potassium chloride, 10 mM sodium chloride, 1 mM magnesium chloride, 0.01% Tween-20. 1536-well assay protocol: (1) Add 2 ul/well of spleen homogenate (27 ug final) (2) Add 23 nL compounds in DMSO solution. The final titration was 0.5 nM to 58 uM. (3) Add 2 ul of substrate (1 mM final) (4) Incubate at 37C for 40 min. (5) Add 2 ul stop solution (1M NaOH and 1M Glycine mixture, pH 10) (6) Detect the assay plate in a ViewLux plate reader (PerkinElmer) with Ex=365 nm and Em=440nm. Keywords: Glucocerebrosidase, beta-glucosidase, Gaucher Disease, pharmacological chaperone, chaperone therapy, high throughput screening, glucocerebrosidase inhibitor, MLSMR, MLSCN, NIH Roadmap, qHTS and NCGC

SMILES	Potency
Cc1cc(-c2ccccc2)n2ncc(C(=O)Nc3ccccc3Sc3ccccc3)c2n1	inactive
Cc1cc(C)n2ncc(C(=O)NC3CCC(C(C)(C)C)CC3)c2n1 (configuration not stated)	8.19 µM (active) and 1.63 µM (active)
Cc1cc(C)n2ncc(C(=O)Nc3ccc(S(C)(=O)=O)cc3)c2n1	inactive
Cc1cc(C)n2ncc(C(=O)Nc3ccccc3C)c2n1	16.3 µM (active)
Cc1cc(C)n2ncc(C(=O)Nc3ccc(Cl)c(Cl)c3)c2n1	3.66 µM (active)
C=C1C=C(C(F)F)n2ncc(C(=O)Nc3ccc(C(C)CC)cc3)c2N1 (configuration not stated)	2.51 µM (active)
Cc1cc(C)n2ncc(C(=O)Nc3ccccc3)c2n1	5.17 µM (active)
